Results taken from PubChem BioAssay (EPA / NIEHS).
“And” between values parts separate entries of the source, which are not always exact repeats. Equal values may be shown once. Results filed as inconclusive are left out. A structure can be active in one record and inactive in another. The source made the active and inactive calls. How the source made its calls: active means hit-call score of the fitted dose curve at least 0.9, where 1 is the maximum; inconclusive means response in the unintended direction; inactive means score below 0.9.

Molecular target: Estrogen receptor beta (Homo sapiens) (UniProt Q92731)
Sequence (Q92731 whole entry, looked up): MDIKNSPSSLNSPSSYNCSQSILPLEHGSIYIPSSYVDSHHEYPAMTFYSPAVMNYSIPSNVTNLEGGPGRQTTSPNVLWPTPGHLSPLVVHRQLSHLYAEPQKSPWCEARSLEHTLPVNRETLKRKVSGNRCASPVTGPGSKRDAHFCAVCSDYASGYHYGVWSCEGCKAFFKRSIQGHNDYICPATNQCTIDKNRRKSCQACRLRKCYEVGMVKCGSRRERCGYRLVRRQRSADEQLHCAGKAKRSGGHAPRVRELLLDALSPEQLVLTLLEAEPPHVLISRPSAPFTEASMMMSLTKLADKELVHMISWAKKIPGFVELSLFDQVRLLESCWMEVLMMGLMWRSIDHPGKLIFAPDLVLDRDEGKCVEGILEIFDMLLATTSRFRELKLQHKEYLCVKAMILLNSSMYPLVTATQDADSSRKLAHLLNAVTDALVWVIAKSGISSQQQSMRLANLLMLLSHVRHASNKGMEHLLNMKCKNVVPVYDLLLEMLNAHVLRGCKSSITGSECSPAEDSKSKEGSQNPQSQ
Assay: OT_ER_ERbERb_0480: Odyssey Thera (OT) 8-hour HEK293T Protein-Complementation Assay for Estrogen Receptor-beta/-beta Homodimer (AID 2283357);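 further: active means signal gain over DMSO baseline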
How it was run: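 Cells (HEK293T, stable ER-beta LBD PCA pair) are treated 8 hours, fixed and Draq5-stained; signal is fluorescence intensity increase relative to vehicle, fitted in the gain direction.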

SMILES	outcome	AC50
CCN(Cc1c(F)cccc1Cl)c1c([N+](=O)[O-])cc(C(F)(F)F)cc1[N+](=O)[O-]	inactive	
CCSC(=O)N(CC(C)C)CC(C)C	inactive	
Cc1nn(C)c(Oc2ccccc2)c1C=NOCc1ccc(C(=O)OC(C)(C)C)cc1	inactive	
c1ccc2[nH]c(-c3cscn3)nc2c1	inactive	
CCCCOCCOCCOCc1cc2c(cc1CCC)OCO2	inactive	
O=C(c1ccc(O)cc1O)c1ccc(O)cc1O		1.6 µM (active) and 1.63 µM (active) and 1.4 µM (active)
CCCOC(=O)c1ccc(C(=O)OCCC)nc1	inactive	
CC(=O)[C@H]1CC[C@H]2[C@@H]3CCC4=CC(=O)CC[C@]4(C)[C@H]3CC[C@]12C	inactive	
CCCN(CCC)C(=O)SCC	inactive	
CCOC(=O)c1ccc(O)cc1	inactive	27.8 µM (active) and 33.1 µM (active) and 31.7 µM (active)
CC(C)(C)[C@@H](O)[C@@H](Cc1ccc(Cl)cc1)n1cncn1	inactive	
CCOC(=O)C(C)Oc1ccc(Oc2nc3ccc(Cl)cc3o2)cc1 (stereo not given)	inactive	
N#CSCSc1nc2ccccc2s1	inactive	
COC(=O)c1ccc(I)cc1S(=O)(=O)NC(=O)Nc1nc(C)nc(OC)n1	inactive	

Molecular target: human Peroxisome Proliferator-activated Receptor alpha (PPARa), PPARA (gene 5465) (UniProt Q07869)
Sequence (Q07869 whole entry, looked up): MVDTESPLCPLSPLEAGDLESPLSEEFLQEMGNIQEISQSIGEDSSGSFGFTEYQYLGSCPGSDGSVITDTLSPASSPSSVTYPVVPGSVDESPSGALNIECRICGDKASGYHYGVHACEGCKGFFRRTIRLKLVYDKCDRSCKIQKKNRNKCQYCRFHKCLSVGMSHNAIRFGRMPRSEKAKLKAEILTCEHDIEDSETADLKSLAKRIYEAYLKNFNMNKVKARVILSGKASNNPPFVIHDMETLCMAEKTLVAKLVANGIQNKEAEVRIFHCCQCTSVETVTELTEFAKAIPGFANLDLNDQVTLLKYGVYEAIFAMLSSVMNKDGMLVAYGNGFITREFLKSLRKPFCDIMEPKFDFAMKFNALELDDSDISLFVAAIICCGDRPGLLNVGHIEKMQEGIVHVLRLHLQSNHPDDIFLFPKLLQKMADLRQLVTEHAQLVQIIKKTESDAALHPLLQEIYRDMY
Assay: NVS_NR_hPPARa: NovaScreen (NVS) Nuclear Receptor Binding Assay for human Peroxisome Proliferator-activated Receptor alpha (PPARa) (AID 2283359);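 further: activity means loss of TR-FRET signal versus DMSO baseline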
How it was run: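 Chemicals were first screened in duplicate at 25 uM, and active ones were retested across concentration series. Binding was monitored by TR-FRET one hour after dosing, with decreased signal against DMSO counted as activity.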

SMILES	outcome	AC50
CN(C)C(=O)Nc1ccc(Cl)c(Cl)c1	inactive	
S=C(S)NCCNC(=S)S.[Mn+2].[S-]C([S-])=NCCN=C([S-])[S-].[Zn+2]	inactive	12.5 µM (active)
O=C(c1ccccc1)C1CCCCC1	inactive	
CCOC(=O)c1ccc(O)cc1	inactive	
CC(C)(c1ccc(O)cc1)c1ccc(O)cc1		0.105 µM (active)

Molecular target: PGR (gene 5241) (UniProt P06401)
Sequence (P06401 whole entry, looked up): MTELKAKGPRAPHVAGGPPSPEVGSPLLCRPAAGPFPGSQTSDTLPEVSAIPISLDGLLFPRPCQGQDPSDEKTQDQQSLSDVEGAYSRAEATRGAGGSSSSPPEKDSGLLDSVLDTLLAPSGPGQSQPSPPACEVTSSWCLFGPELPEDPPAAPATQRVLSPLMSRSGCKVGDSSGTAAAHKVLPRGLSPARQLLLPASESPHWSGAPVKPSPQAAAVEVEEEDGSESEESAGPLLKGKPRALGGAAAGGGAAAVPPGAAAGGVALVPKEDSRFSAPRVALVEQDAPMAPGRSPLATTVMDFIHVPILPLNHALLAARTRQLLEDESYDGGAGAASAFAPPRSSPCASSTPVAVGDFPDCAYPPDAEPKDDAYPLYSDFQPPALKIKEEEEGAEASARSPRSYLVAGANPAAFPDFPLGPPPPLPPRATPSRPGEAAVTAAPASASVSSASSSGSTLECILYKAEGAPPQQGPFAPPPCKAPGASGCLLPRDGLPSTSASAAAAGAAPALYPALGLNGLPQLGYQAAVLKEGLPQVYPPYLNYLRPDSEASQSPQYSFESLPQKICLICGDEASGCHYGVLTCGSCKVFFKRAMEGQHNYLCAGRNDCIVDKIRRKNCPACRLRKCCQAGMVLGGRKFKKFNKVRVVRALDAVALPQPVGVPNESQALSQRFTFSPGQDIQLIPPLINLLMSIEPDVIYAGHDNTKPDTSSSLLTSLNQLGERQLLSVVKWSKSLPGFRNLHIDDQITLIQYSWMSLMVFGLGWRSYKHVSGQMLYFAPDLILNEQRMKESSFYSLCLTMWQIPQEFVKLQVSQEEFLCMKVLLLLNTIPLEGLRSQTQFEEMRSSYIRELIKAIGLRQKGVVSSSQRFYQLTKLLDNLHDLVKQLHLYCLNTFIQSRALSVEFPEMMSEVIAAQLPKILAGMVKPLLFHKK
Assay: NVS_NR_hPR: NovaScreen (NVS) Nuclear Receptor Binding Assay for human Progestron Receptor (PR) (AID 2283360);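 further: active means loss of bound radioligand signal versus DMSO baseline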
How it was run: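 Competitive displacement of a labelled radioligand from T47D-derived receptor protein is measured in a cell-free format. Initial testing uses 25 uM in duplicate, with positive and negative controls on every plate.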

SMILES	outcome	AC50
Cc1nn(C)c(Oc2ccccc2)c1C=NOCc1ccc(C(=O)OC(C)(C)C)cc1	inactive	
CCCCOCCOCCOCc1cc2c(cc1CCC)OCO2	inactive	
O=C(c1ccc(O)cc1O)c1ccc(O)cc1O		11.2 µM (active)
CCCN(CCC)C(=O)SCC	inactive	
CC(C)(c1ccc(O)cc1)c1ccc(O)cc1	inactive	11.2 µM (active) and 8.49 µM (active)
N#CSCSc1nc2ccccc2s1	inactive	
CC1(C)C(C=C(Cl)Cl)C1C(=O)OCc1cccc(Oc2ccccc2)c1 (stereo not given)	inactive	

Molecular target: Nuclear receptor subfamily 1 group I member 2 (Homo sapiens) (UniProt O75469)
Sequence (O75469 whole entry, looked up): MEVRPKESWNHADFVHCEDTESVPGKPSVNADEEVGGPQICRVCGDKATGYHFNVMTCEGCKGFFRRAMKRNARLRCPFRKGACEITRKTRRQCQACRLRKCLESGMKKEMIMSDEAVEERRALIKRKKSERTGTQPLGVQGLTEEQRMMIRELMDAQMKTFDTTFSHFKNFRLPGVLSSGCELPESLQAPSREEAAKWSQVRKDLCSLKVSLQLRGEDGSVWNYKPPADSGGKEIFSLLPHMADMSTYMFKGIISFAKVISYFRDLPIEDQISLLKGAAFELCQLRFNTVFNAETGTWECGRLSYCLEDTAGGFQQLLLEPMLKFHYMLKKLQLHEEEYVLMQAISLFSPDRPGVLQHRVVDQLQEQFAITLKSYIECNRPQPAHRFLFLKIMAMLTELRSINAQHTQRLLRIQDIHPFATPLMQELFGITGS
Assay: NVS_NR_hPXR: NovaScreen (NVS) Nuclear Receptor Binding Assay for human Pregnane X Receptor (PXR) (AID 2283365);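 further: a drop in FRET signal versus DMSO baseline means the compound binds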
How it was run: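 Human PXR protein, cell-free; compound added, incubated 2 h, TR-FRET read. Signal decrease vs DMSO = binding. Screened 25 uM duplicate, actives re-run as dilution series.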

SMILES	AC50	outcome
S=C(S)NCCNC(=S)S.[Mn+2].[S-]C([S-])=NCCN=C([S-])[S-].[Zn+2]	5.33 µM (active) and 1.52 µM (active)	
O=C(c1ccccc1)C1CCCCC1		inactive
C#C[C@]1(O)CC[C@H]2[C@@H]3CCC4=CC(=O)CC[C@@H]4[C@H]3CC[C@@]21CC		inactive
CC(C)(c1ccc(O)cc1)c1ccc(O)cc1	8.08 µM (active) and 10.9 µM (active)	inactive
C[C@]12CC[C@@H]3c4ccc(O)cc4C[C@@H](CCCCCCCCCS(=O)CCCC(F)(F)C(F)(F)F)[C@H]3[C@@H]1CC[C@@H]2O (stereo not given in full)		inactive
